Assay [1] is described as follows: antimalarial activity against Dd2 strain (AID 2302;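 active = growth inhibition above 50% at the single 2 µM test dose, taken to imply half-maximal potency below 2 µM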;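 also: 0% = DMSO untreated growth and 100% = chloroquine plus artemisinin killed control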). The settings on record: P. falciparum Dd2 in RBCs, LDH growth readout, 72 h; at 2 µM; active compounds read high.
The nature of assay [2]: HepG2 cytotoxicity, primary screen, cytotoxicity control for P. falciparum antimalarial project, cell-based, ATP luminescence (AID 2303;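 active = inhibition above 50%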;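 also: 0% = DMSO wells and 100% = digitonin-killed cells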). The settings on record: HepG2 viability, 24-48 h, at 10 µM, active compounds read high.
The target of assay [3] is L-lactate dehydrogenase (Plasmodium falciparum (isolate CDC / Honduras)) (UniProt Q27743). Nature of the assay: PfLDH activity inhibition – cell lysate, 3D7 strain, counter-screen for P. falciparum growth inhibition project (AID 2304).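 Also: 0% = vehicle and 100% = reference inhibitor.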 As to conditions: P. falciparum 3D7 crude extract, LDH APAD/NBT absorbance; at 2 µM; active compounds read high.
Assay [4] in a line: inhibition of 3D7 malaria parasite growth – strain 3D7 (AID 2306).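 Also: 0% = DMSO wells and 100% = chloroquine plus artemisinin control wells.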 The settings on record: P. falciparum 3D7 erythrocytic growth, LDH absorbance, 72 h; at 2 µM; active compounds read high.
For assay [5], the target named is Calcium-dependent protein kinase 1 (Plasmodium falciparum (isolate 3D7)) (UniProt P62344). Nature of the assay: PfCDPK1 kinase inhibitors, biochemical, TCAMS library (AID 1159585; cut-off not given, nearly all actives have IC50 up to about 0.98 µM;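 also: inhibitors leave more ATP so luminescence rises with inhibition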). The settings on record: recombinant PfCDPK1, Kinase-Glo ATP depletion luminescence. In general terms: In Kinase-Glo more light means more ATP remaining.
For assay [6], the target named is Plasmodium falciparum protein kinase 6 (PK6, PF3D7_1337100) (UniProt Q8IDW1). As to the kind of experiment: PfPK6 kinase inhibitors, biochemical, TCAMS library (AID 1159586). As to conditions: recombinant PfPK6, Kinase-Glo ATP depletion luminescence.
Assay [7] addresses Protein kinase 7 (PK7), Plasmodium falciparum 3D7 (PF3D7_0213400) (UniProt Q7YTF7). Nature of the assay: inhibition of Plasmodium PK7 catalytic activity – biochemical, TCAMS antimalarial set, Kinase-Glo luminescence (AID 1159587). The settings on record: recombinant PfPK7, Kinase-Glo ATP depletion luminescence.
Assay [8] concerns the target Calcium-dependent protein kinase 4 (Plasmodium falciparum (isolate 3D7)) (UniProt Q8IBS5). As to the kind of experiment: PfCDPK4 kinase inhibitors, biochemical, TCAMS library (AID 1159588; cut-off not given, nearly all actives have IC50 up to about 0.91 µM). As to conditions: recombinant PfCDPK4, Kinase-Glo ATP depletion luminescence.

Unmarked numbers belong to inactive results. For some of these results: Results with a measured potency or affinity are listed apart. Activity calls are given as the source filed them. Unless noted, no rule for the calls is given here.

Sequence of Plasmodium falciparum protein kinase 6 (PK6, PF3D7_1337100) (Q8IDW1 1-305): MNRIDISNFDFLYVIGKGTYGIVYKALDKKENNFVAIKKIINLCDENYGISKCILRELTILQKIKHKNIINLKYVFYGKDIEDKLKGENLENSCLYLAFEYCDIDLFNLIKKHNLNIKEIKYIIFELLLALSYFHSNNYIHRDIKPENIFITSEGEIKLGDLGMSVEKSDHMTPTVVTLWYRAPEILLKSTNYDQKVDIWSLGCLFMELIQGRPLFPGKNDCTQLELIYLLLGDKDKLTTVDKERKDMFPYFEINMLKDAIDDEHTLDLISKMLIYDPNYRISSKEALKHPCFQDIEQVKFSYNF
Sequence of L-lactate dehydrogenase (Plasmodium falciparum (isolate CDC / Honduras)) (Q27743 whole entry, looked up): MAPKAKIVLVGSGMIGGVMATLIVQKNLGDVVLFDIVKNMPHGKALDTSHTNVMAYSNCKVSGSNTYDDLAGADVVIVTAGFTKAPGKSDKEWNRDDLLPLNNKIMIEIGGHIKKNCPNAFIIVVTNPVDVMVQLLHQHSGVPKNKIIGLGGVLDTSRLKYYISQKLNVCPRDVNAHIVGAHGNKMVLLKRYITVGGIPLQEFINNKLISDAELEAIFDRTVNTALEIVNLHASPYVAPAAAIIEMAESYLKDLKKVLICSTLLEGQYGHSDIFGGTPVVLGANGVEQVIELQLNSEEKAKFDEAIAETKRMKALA
Sequence of Protein kinase 7 (PK7), Plasmodium falciparum 3D7 (PF3D7_0213400) (Q7YTF7 1-343): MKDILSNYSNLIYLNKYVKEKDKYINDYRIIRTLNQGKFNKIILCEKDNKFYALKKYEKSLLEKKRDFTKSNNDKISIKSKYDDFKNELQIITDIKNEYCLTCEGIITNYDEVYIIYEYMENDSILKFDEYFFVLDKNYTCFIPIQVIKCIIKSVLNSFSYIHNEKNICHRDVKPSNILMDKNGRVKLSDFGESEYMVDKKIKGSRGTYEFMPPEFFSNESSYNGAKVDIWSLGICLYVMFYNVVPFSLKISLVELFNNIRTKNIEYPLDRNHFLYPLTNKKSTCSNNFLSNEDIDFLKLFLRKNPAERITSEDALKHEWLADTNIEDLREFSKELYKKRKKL
Sequence of Calcium-dependent protein kinase 1 (Plasmodium falciparum (isolate 3D7)) (P62344 whole entry, looked up): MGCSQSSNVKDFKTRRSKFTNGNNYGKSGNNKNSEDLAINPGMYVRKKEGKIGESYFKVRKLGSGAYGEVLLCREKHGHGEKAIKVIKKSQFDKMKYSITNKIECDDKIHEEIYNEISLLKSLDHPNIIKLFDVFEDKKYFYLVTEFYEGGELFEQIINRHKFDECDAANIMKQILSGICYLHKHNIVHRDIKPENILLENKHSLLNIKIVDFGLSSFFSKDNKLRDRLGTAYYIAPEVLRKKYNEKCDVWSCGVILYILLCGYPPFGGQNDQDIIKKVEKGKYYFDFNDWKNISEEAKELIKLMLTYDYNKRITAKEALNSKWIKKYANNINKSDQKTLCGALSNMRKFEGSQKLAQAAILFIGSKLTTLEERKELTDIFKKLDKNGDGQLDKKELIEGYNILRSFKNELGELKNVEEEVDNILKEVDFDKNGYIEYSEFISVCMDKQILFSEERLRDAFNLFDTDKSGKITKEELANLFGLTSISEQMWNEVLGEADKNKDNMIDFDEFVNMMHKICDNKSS
Sequence of Calcium-dependent protein kinase 4 (Plasmodium falciparum (isolate 3D7)) (Q8IBS5 whole entry, looked up): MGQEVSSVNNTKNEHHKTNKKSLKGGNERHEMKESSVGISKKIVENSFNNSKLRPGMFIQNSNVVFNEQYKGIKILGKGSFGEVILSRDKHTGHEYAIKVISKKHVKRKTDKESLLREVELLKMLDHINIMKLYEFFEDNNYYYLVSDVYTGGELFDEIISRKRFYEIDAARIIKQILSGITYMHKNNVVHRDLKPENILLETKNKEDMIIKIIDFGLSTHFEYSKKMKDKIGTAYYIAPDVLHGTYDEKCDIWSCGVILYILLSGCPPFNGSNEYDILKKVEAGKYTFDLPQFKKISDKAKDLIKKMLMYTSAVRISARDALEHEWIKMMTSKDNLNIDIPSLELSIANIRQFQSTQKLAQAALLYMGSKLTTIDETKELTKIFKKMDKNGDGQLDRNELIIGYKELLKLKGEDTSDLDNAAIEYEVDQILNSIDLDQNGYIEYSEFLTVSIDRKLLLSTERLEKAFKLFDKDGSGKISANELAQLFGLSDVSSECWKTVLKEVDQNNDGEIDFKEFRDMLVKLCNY

As usually defined, the inhibition is the change of the read-out against control, counted positive when it falls. `COc1ccc2c(NN=Cc3cccc(Cl)c3)ccnc2c1`: the growth inhibition in assay [1] was 94% (active); in assay [4] it was 101% (active). The inhibition is 32% in assay [2] and -3% in assay [3]. Also, the outcome in assay [5], in assay [6], in assay [7] and in assay [8] was inactive.
For `O=C(NC1CCC1)C1CCN(C(c2ccc(Cl)cc2)c2ccc(Cl)cc2)CC1`, the growth inhibition in assay [1] is 70% (active); in assay [4], 95% (active). Besides, the results for the inhibition in assay [2] and in assay [3] were 6% and 8%, respectively. The outcome in assay [5], in assay [6], in assay [7] and in assay [8] was inactive.
With `Cc1cc(N)ncc1-c1ccc(NC(=O)Nc2cc(C(F)(F)F)ccc2F)cc1`, the growth inhibition in assay [1] was 23%; in assay [4], 100% (active). In addition, the inhibition in assay [2] is 15%; in assay [3], 3%. The outcome in assay [5], in assay [6], in assay [7] and in assay [8] was inactive.
On to `COc1ccc(NC(=O)N2CCCN(CCCCCNC(=O)/C=C/c3ccc(Cl)cc3)CC2)cc1Cl`, for which the values for the growth inhibition in assay [1] and in assay [4] were 1% and 97% (active), respectively. In addition, the inhibition was 15% in assay [2] and 1% in assay [3]. Besides, the result in assay [5], in assay [6], in assay [7] and in assay [8] was inactive.
Take `CC(=O)Nc1cc(C(=O)Nc2cccc(-c3csc(-c4nc5ccccc5[nH]4)c3)c2)ccc1C`: the figures for the growth inhibition in assay [1] and in assay [4] were 66% (active) and 94% (active), respectively. The inhibition in assay [2] is 31%; in assay [3], 3%. Besides, the outcome in assay [5], in assay [6], in assay [7] and in assay [8] was inactive.
`CC(c1cccc(S(=O)(=O)NCc2ccc(Cl)cc2Cl)c1)N1CCC(N2CCCCC2)CC1` (stereo not given): the growth inhibition is 40% in assay [1] and 100% (active) in assay [4]. In addition, the inhibition is 36% in assay [2] and -2% in assay [3]. The outcome in assay [5], in assay [6], in assay [7] and in assay [8] was inactive.
Consider `CCc1cn2c3c(cc(C(=O)N[C@@H](Cc4cc(F)cc(F)c4)[C@H](O)CNC4CCOCC4)cc13)N(C)S(=O)(=O)CC2`, for which the growth inhibition in assay [1] and in assay [4] was 98% (active) each time. Further, the results for the inhibition in assay [2] and in assay [3] were 1% and -7%, respectively. Besides, the outcome in assay [5], in assay [6], in assay [7] and in assay [8] was inactive.
As for `COc1ccc(Nc2ncc3c(-c4ccc(NC(=O)c5cccc(C(F)(F)F)c5)cc4)c[nH]c3n2)cc1OC`, the results for the growth inhibition in assay [1] and in assay [4] were 30% and 89% (active), respectively. Further, the inhibition in assay [2] is 26%; in assay [3], 4%. The outcome in assay [5], in assay [6], in assay [7] and in assay [8] was inactive.
As for `CCN(CC)CCCCNc1cc(-c2[nH]c(-c3c(Cl)cccc3Cl)nc2-c2ccc3cc(OC)ccc3c2)ccn1`, the growth inhibition in assay [1] was 93% (active); in assay [4] it was 95% (active). Also, the results for the inhibition in assay [2] and in assay [3] were 23% and -5%, respectively. Besides, the outcome in assay [5], in assay [6], in assay [7] and in assay [8] was inactive.
`CC(C)(C)OC(=O)N1CCN(c2ccccc2NC(=O)c2cccc(C(F)(F)F)c2Oc2ccc(F)cc2)CC1`: the growth inhibition is 9% in assay [1] and 100% (active) in assay [4]. Further, the inhibition in assay [2] was 3%; in assay [3] it was -8%. In addition, the outcome in assay [5], in assay [6], in assay [7] and in assay [8] was inactive.
On to `C[C@@H](Oc1cc(-n2cnc3ccc(NC(=O)CCN4CCCCC4)cc32)sc1C(N)=O)c1ccccc1Cl`, for which the figures for the growth inhibition in assay [1] and in assay [4] were 60% (active) and 101% (active), respectively. The inhibition in assay [2] is 36%; in assay [3], 3%. The outcome in assay [5], in assay [6], in assay [7] and in assay [8] was inactive.
Take `CC(C)(C)OC(=O)Nc1cccc(-c2csc(N=C(N)N)n2)c1`: the growth inhibition was 83% (active) in assay [1] and 97% (active) in assay [4]. For the same compound, the inhibition in assay [2] is 4%; in assay [3] it was 2%. Besides, the outcome in assay [5], in assay [6], in assay [7] and in assay [8] was inactive.
For `CS(=O)(=O)CCNc1cc(N2CCc3ncnc(Nc4ccc(OCc5cccc(F)c5)c(Cl)c4)c3C2)ncn1`, the growth inhibition in assay [1] is 50% (active); in assay [4], 96% (active). Further, the values for the inhibition in assay [2] and in assay [3] were -17% and 5%, respectively. Further, the outcome in assay [5], in assay [6], in assay [7] and in assay [8] was inactive.
With `Brc1cc(CNCCCNc2nc3ccccc3[nH]2)sc1Br`, the values for the growth inhibition in assay [1] and in assay [4] were 21% and 100% (active), respectively. Also, the inhibition in assay [2] is 10%; in assay [3], 8%. Besides, the result in assay [5], in assay [6], in assay [7] and in assay [8] was inactive.
As to `COc1cc(OC)c(NC(=O)C2c3ccccc3C(=O)N(C)C2c2cccs2)cc1Cl` (stereo not given), the growth inhibition was 52% (active) in assay [1] and 99% (active) in assay [4]. Also, the inhibition was 4% in assay [2] and -5% in assay [3]. In addition, the outcome in assay [5], in assay [6], in assay [7] and in assay [8] was inactive.
With `NC1CCN(Cc2cccc(-c3ccc(-c4nc5ccc(C(F)(F)F)cc5[nH]4)cc3)c2)C1` (stereo not given), the growth inhibition in assay [1] is 97% (active); in assay [4] it was 99% (active). Moreover, the inhibition is 21% in assay [2] and -9% in assay [3]. Moreover, the outcome in assay [5], in assay [6], in assay [7] and in assay [8] was inactive.
`CC(=NN=C(N)N)c1ccc2c(c1)Cc1ccccc1-2`: the growth inhibition in assay [1] was 10%; in assay [4], 101% (active). The inhibition is 44% in assay [2] and 5% in assay [3]. Besides, the result in assay [5], in assay [6], in assay [7] and in assay [8] was inactive.
As to `CCc1cc2c(=O)c(-c3nc(C)cs3)c(N)oc2c(CN2CCCCC2)c1O`, the growth inhibition in assay [1] is 97% (active); in assay [4], 99% (active). For the same compound, the results for the inhibition in assay [2] and in assay [3] were -2% and 0%, respectively. Further, the result in assay [5], in assay [6], in assay [7] and in assay [8] was inactive.
Regarding `Cc1ccccc1C(=O)Nc1cccc(-c2nc3ncccn3c2C)c1`, the growth inhibition in assay [1] and in assay [4] was 94% (active) throughout. For the same compound, the inhibition in assay [2] was -5%; in assay [3], 1%. The outcome in assay [5], in assay [6], in assay [7] and in assay [8] was inactive.
Consider `S=C(NCCc1ccccc1)Nc1ccc2ncsc2c1`, for which the growth inhibition is 3% in assay [1] and 96% (active) in assay [4]. Also, the inhibition in assay [2] is -20%; in assay [3] it was -3%. Besides, the result in assay [5], in assay [6], in assay [7] and in assay [8] was inactive.

The values are drawn from PubChem BioAssay.
